A3A deaminase: APOBEC3A ssDNA deaminase inhibitors, primary screen, selectivity assay for APOBEC3G inhibitor project, biochemical, FAM/TAMRA oligo cleavage fluorescence. DNA dC->dU-editing enzyme APOBEC-3A (Homo sapiens), P31941. 330,000 compounds, 0.41% hits. recombinant A3A, FAM/TAMRA ssDNA deamination fluorescence. AID 493011, 2011. inhibition, % at 20 µM;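 active means at least 40% inhibition at 20 µM here, with at most 30% in a related deaminase screen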;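 further: plate controls were A3A with DMSO for no effect and wells lacking A3A enzyme for full effect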
Target sequence (P31941 whole entry, looked up): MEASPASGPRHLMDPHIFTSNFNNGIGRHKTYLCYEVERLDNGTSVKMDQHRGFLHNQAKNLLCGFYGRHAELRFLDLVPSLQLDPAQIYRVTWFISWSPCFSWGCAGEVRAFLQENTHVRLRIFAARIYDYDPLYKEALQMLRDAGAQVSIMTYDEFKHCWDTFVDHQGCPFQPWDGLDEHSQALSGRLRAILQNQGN
A3G deaminase: APOBEC3G DNA deaminase inhibitors, primary screen, biochemical, fluorescence, single-stranded DNA substrate, uHTS | DNA dC->dU-editing enzyme APOBEC-3G (Homo sapiens), Q9HC16 | recombinant A3G, ssDNA deamination FAM/TAMRA fluorescence | inhibition, % at 20 µM | 330,000 compounds, 0.28% hits;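 active means inhibition of at least 40% at 20 µM, with no more than 30% in the related APOBEC3A deaminase screen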;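 further: plate controls were DMSO wells with A3G for no effect and wells lacking A3G enzyme for full effect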
Target sequence (Q9HC16 whole entry, looked up): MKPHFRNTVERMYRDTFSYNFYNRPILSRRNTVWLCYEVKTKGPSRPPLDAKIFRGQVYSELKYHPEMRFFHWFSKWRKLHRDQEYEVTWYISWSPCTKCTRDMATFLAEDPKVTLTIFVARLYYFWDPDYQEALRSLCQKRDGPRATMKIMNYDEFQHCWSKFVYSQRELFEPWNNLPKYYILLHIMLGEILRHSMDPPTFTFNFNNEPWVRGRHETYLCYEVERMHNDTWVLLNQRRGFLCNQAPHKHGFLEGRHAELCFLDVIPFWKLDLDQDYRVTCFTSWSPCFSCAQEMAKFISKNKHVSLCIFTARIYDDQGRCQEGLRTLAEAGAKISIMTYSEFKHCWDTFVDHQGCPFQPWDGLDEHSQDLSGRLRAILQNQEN
Fh CTSL1 inh: Fasciola hepatica cathepsin L1 inhibitors, primary screen, counter-screen for PFM18AAP inhibitor project, biochemical, QFRET, fluorogenic peptide substrate; recombinant F. hepatica cathepsin L1, Z-Leu-Arg-MCA fluorescence; inhibition, % at 5.96 µM; 300,000 compounds, 0.49% hits; AID 1906, 2009;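 active means inhibition above the mean of all tested compounds plus 3 SD, set per screening campaign, cut at about 17% in these data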;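 further: 0% = plate median of test compound wells and 100% = 1 µM Z-Phe-Ala-diazomethylketone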
NALP1 inh: NALP1 inflammasome inhibitors in reconstituted yeast, colorimetric, S. cerevisiae, triplicate retest | S. cerevisiae NALP1/ASC/caspase-1 growth, X-gal OD620, 72 h | inhibition, % at 10 µM | 280,000 compounds, 0.61% hits; in the data active means inhibition mostly above about 24%, no sharp cut-off; inactive means mostly below about 32%
HGIII-sPLA2 inh: human group III sPLA2 inhibitors, primary screen, biochemical, QFRET, BODIPY PC-A2 liposome substrate; Group 3 secretory phospholipase A2 (Homo sapiens), Q9NZ20; QFRET BODIPY PC-A2 liposome hydrolysis, fluorescence; inhibition, % at 12.2 µM; 370,000 compounds, 0.56% hits;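 active means inhibition above mean plus 3 SD of compounds lying within the high and low control bounds, cut at about 19% in these data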;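 further: 0% = median of test compound wells and 100% = no enzyme DMSO wells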
APOBEC3A confirm: APOBEC3A deaminase inhibitors, retest, confirmation, selectivity assay for APOBEC3G inhibitor project, biochemical, single concentration, fluorescence readout. shares compounds with A3A deaminase. recombinant A3A, ssDNA deaminase UDG fluorescence assay. inhibition, % at 20 µM. 1,400 compounds, 63% hits;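 active means inhibition reaching a set limit, 80% of the first screen's cutoff, at 20 µM in any replicate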;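 further: plate controls were DMSO wells with A3A for no effect and wells lacking A3A enzyme for full effect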
UDG A3A counter: E. coli UDG inhibitors, confirmation, counter-screen for APOBEC3A inhibitor project, biochemical, single concentration, fluorescence, FAM/TAMRA oligo | shares compounds with A3A deaminase | UDG counterscreen, FAM/TAMRA uracil oligo fluorescence | inhibition, % at 20 µM | 1,000 tested, under 10 active; call rule not given here
Starred values were filed as active, the others as inactive; · = no result given. A selection: hits, their analogues and other compounds. The true share with any hit is near 2%.

SMILES	A3A deaminase	A3G deaminase	Fh CTSL1 inh	NALP1 inh	HGIII-sPLA2 inh	APOBEC3A confirm	UDG A3A counter
O=c1[nH]c(N/N=C/c2cc3c(cc2[N+](=O)[O-])OCO3)nc2ccccc12	44*	16	-3	1	3	71*	-4
CC[n+]1ccc(/C=C2\Sc3ccccc3N2CCCS(=O)(=O)[O-])c2ccccc21	83*	24	1	2	7	92*	4
O=C(Oc1oc(-c2ccco2)nc1C=Nc1ccccc1)c1ccoc1	-3	-5	14	-6	0	·	·
CCOc1ccc(NC(=S)NC(=O)/C=C/c2ccco2)cc1	-7	-4	4	-37	-2	·	·
CCN1CCN(c2ccc(NC(=O)c3ccc(Cl)c(N4CCCC4=O)c3)cc2)CC1	66*	8	0	14	14	26	·
O=C(O)CSc1nnc(-c2ccccc2)o1	-1	-9	2	-5	2	·	·
O=C(NC1CCCCC1)c1ccc2ccccc2c1O	·	·	·	·	7	·	·
O=C(O)c1cc(Cl)c2c(c1)OCO2	43*	8	0	·	3	27	·
C=CC[C@@H]1NN2C(=O)[C@@H](CCCC)[C@@H]3c4ccccc4C=NN3[C@@H]2c2ccccc21	·	·	·	·	10	·	·
COc1ccc(-n2cnc3cc(C(=O)NCCN4CCOCC4)ccc32)cc1	-5	-4	-7	5	-3	·	·
O=C(Nc1ccc(-c2cn3ccsc3n2)cc1)C1CC1	77*	-2	-1	2	2	10	-1
Cc1cc(C(=O)NCc2ccc(C(=O)O)o2)c(C)o1	47*	16	-2	-11	·	48*	5
COC(=O)c1ccc(NC(=O)C2CCN(C(=O)Nc3ccccc3)CC2)cc1	59*	13	·	·	5	26	·
CC(=O)CC[C@H]1CC[C@]2(CCCN(C(=O)c3ccco3)C2)O1	·	·	·	·	7	·	·
Cc1ccc(NC(=O)CN2C(=O)S/C(=C/c3ccc(-c4cc(C(=O)O)ccc4C)o3)C2=O)cc1C	63*	12	5	13	-7	43*	-4
CC1(C)CC(N2CCCCC2)=CC(=[N+]2CCCCC2)C1	60*	25	4	13	6	69*	-2
CCOC(=O)N1CCN(C(=O)C[C@H]2C[C@@]3(C(=O)OC)C(=C[C@H](COCc4ccccc4)O[C@@H]3C)N(Cc3ccccc3)C2=O)CC1	·	·	·	·	-7	·	·
COc1ccc(-n2c(SCC(=O)N(CC(C)C)CC(C)C)nnc2-c2ccncc2)cc1	·	·	·	·	-3	·	·
Cc1ccc(Nc2c(F)cccc2Cl)c(CC(=O)O)c1	·	·	·	·	-24	·	·
c1ccc(Cn2c(SC3CCCCC3)nnc2-c2cccnc2)cc1	·	·	·	·	2	·	·
CCOC(=O)C1CCCN(CC(=O)Nc2cc(C)cc(C)c2)C1 (stereo not given)	60*	30	2	-19	0	29	·
COc1ccc2c(C)cc(N3CCN(Cc4ccccc4)CC3)nc2c1	41*	4	0	19	2	25	·
O=C(Nc1ccc(-c2nc3ccccc3o2)c(O)c1)c1cc(-n2cnnc2)ccc1Cl	0	-3	5	-2	2	·	·
CCN(CC(=O)Nc1c(F)cccc1F)C(=O)c1cccc(-n2cccc2)c1	75*	18	-1	·	-8	55*	-3
Cc1cc(C(=O)NC(C)CCC(C)C)c2ccccc2n1 (stereo not given)	46*	3	-1	14	6	1	·
SMILES	A3A deaminase	A3G deaminase	Fh CTSL1 inh	NALP1 inh	HGIII-sPLA2 inh	APOBEC3A confirm	UDG A3A counter
CC12CC(O)C3c4ccc(O)cc4CCC3C1CC/C2=N\O (stereo not given)	51*	-13	0	21	-4	1	2
CC(C)c1ccc(OCC(=O)N2CCc3ccccc3C2)cc1	-2	-5	4	12	-9	·	·
COC(=O)/C=C1\Nc2ccc(Cl)cc2C(=O)NC1=O	·	·	·	·	7	·	·
COc1ccc(CNc2cc([N+](=O)[O-])ccc2OC)cc1	1	-5	1	11	2	·	·
O=C(CCC(=O)N1CCN(C2c3ccccc3-c3ccccc32)CC1)Nc1nnc(C(F)(F)F)s1	·	·	·	·	1	·	·
CC(C)(C)OC(=O)NCc1ccccc1/C=C/S(=O)(=O)NCCc1ccccc1	·	·	·	·	-6	·	·
N#Cc1ccccc1Cn1cc(C#N)c2ccccc21	-3	-4	3	21	0	·	·
CCn1c(C)[n+](Cc2ccccc2)c2ccc(Cl)cc21	60*	20	-2	9	1	73*	-1
CC(CCc1ccccc1)NC(=O)COC(=O)CC1CC2CCC1C2 (stereo not given)	121*	-3	5	38	-1	-6	-3
CCc1cc(=O)oc2cc(C)c(CN3CCCC3)c(O)c12	41*	17	-1	1	0	54*	·
Cc1ccc(OCC(O)CNC2CCCC2)c(C)c1 (stereo not given)	-3	-8	·	4	12	·	·
CCSc1nc2ccc(N3C(=O)C4C5C=CC(C5)C4C3=O)cc2s1 (stereo not given)	60*	5	0	38	-7	20	·
CC(C)C[C@@H]1COc2cc(NCCO)ccc2S(=O)(=O)N1	·	·	·	·	2	·	·
Cn1cccc2[nH]c(=O)nc1-2	78*	11	7	2	8	20	·
Cc1ccccc1Cn1cc(CN2[C@@H](C)COc3cc(Br)ccc3S2(=O)=O)nn1	·	·	·	·	-4	·	·
CCOc1ccc(-n2c(C)nc3cc(C(=O)NCCN4CCOCC4)ccc32)cc1	5	-2	-2	-140	2	·	·
CC(=O)Oc1ccc(/C=N/NC(=O)C2CCCN2S(=O)(=O)c2ccc(Cl)cc2)cc1 (stereo not given)	61*	16	-17	29	2	71*	-4
Cc1cccnc1NC(=O)CN1C(=O)COc2ccc(Cl)cc21	69*	17	9	-59	-1	59*	-1
CC(=O)Nc1nnc(SCc2ccc(C(=O)Nc3ccccc3F)cc2)s1	48*	19	-1	35	-7	53*	3
O=C(CSc1ccc(-c2ccncc2)nn1)N1CCCC1	2	-1	-2	13	0	·	·

Source: PubChem BioAssay (several laboratories)
